Screens (PubChem)
MazF activator: MazEF (E. coli) toxin RNase activation | FAM/BHQ RNA-DNA oligo cleavage fluorescence, 5 h | activation, % at 20 µM | actives 0.32% (n = 350,000); in the data active = activation above about 50%
Target sequence (P0AE70 whole entry, looked up): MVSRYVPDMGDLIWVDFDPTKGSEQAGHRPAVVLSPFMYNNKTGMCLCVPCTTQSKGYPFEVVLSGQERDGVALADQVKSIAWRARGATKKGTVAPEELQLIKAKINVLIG
Anthrax LF inh2: inhibitors of Bacillus anthracis lethal factor protease | P15917 | multiplex microsphere protease cleavage assay, LF | inhibition, % at 10 µM | actives 0.12% (n = 360,000) | AID 588501
BoNT-F LC inh: blocks Botulinum neurotoxin F light chain protease. inhibition, % at 10 µM. actives 0.22% (n = 360,000). Multiplex microsphere protease cleavage assay, flow cytometry; in the data active = inhibition above about 35%, passing the limit was not always enough; inconclusive = no clear call, values can overlap the other calls
BoNT A protease: inhibitors of Botulinum neurotoxin A light chain protease | multiplex microsphere protease substrate cleavage, flow cytometry | inhibition, % at 10 µM | actives 0.17% (n = 360,000) | AID 588499
DUSP3 inh: inhibitors of human VHR1 phosphatase (DUSP3); recombinant VHR phosphatase, pNPP absorbance; inhibition, % at 13.3 µM; actives 0.52% (n = 290,000); AID 1654; in the data active = inhibition above about 50%
Target sequence (P51452 whole entry, looked up): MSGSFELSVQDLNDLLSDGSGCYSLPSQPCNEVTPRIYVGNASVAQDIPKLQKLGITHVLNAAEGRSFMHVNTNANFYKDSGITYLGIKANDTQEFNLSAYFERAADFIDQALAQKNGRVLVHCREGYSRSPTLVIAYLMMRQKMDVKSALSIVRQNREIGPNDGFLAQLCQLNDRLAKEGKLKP
Autofluor counter: compound fluorescence in toxin protease inhibitor counterscreen; compound autofluorescence counterscreen, microsphere flow cytometry; stronger effect = higher value; fluorescence intensity (concentration not given with the values); actives 3.1% (n = 360,000); in the data active = fluorescence intensity above about 16000; inconclusive = no clear call, values can overlap the other calls
Of the large screens only hits and unclear results are named; the others gave an inactive call. This is a sample that favours compounds with a hit; in the whole collection about 4% have one here. Rule as the data show it, unless noted: active = inhibition above about 30%; inconclusive = no clear call, values can overlap the other calls; inactive = below that.

COc1ccccc1CNC(=O)c1ccccc1NS(C)(=O)=O	Autofluor counter 20558
COc1ccc(Cl)cc1NC(=S)NCc1ccco1	Autofluor counter 23985
COC(=O)[C@H](Cc1ccccc1)NC(=O)N1CCCCC1C (stereo partly drawn)	none
COCCCNC(=O)c1ccc(C(=O)NCCCOC)cc1	Autofluor counter 22526
O=C(CCn1cnc2ccccc2c1=O)Nc1ccc(S(=O)(=O)N2CCCCC2)cc1	none
Cc1ccc(=O)n(C(C(=O)NCc2ccco2)C(=O)c2ccc(F)cc2)c1 (stereo not drawn)	Autofluor counter 22339
Cc1cccc(C)c1-n1nnnc1C1c2ccccc2C(=O)N1CCc1ccccc1F (stereo not drawn)	none (no result: MazF activator, DUSP3 inh)
CC(=O)N=c1c(C#N)cc2c(=O)n3ccccc3nc2n1CCCOC(C)C	none (no result: Anthrax LF inh2, BoNT-F LC inh, BoNT A protease, Autofluor counter)
COc1ccnc2c1c(=O)n(Cc1ccccc1Cl)c(=O)n2C	none
CCOC(=O)c1ccccc1NC(=O)c1cc2sccc2n1C	Autofluor counter 22752
Nc1cnn(Cc2ccc(F)cc2)c1	none
FC(F)(F)c1cc(C(F)(F)F)c2ccc(N3CCN(c4ncccn4)CC3)nc2n1	Autofluor counter 23511
COC(=O)c1sc2nc(SCc3cccc(F)c3)n(N)c(=O)c2c1C	MazF activator 133
CCOC(=O)CNC(=O)c1c2c(nc3ccccc13)CCCC2	none
CCCn1c(=N)c(S(=O)(=O)c2ccccc2)cc2c(=O)n3ccccc3nc21	none
Cn1c(=O)c2c(nc(NCc3ccc4c(c3)OCO4)n2Cc2ccccc2Cl)n(C)c1=O	Autofluor counter 17237
O=C(c1cc2c(=O)n3ccccc3nc2s1)N1CCOCC1	Autofluor counter 21556
CCOc1ccc(-c2n[nH]c(=S)o2)cc1	none
Clc1ccc(OCCSCc2nc3ccccc3[nH]2)cc1	none
CCC(Sc1nc(C)cc(=O)[nH]1)C(=O)Nc1nc2c(s1)CCCC2 (stereo not drawn)	BoNT A protease inconclusive, Autofluor counter 22164
CCn1c(NC(=O)c2cccc(Cn3cc(Cl)cn3)c2)nc2ccccc21	DUSP3 inh 51
Cc1cccc2sc(NC(=O)CSCc3ccccc3)nc12	BoNT A protease inconclusive, Autofluor counter 23019
CCS(=O)(=O)N1CCN(C(=O)COc2ccc(-c3ccccc3)cc2)CC1	Autofluor counter 22952
CCc1cc2c(=O)c(-c3nc4ccccc4n3C)c(C(C)C)oc2c(CN2CCN(C)CC2)c1O	Autofluor counter 20753
Cc1ccc(OCc2n[nH]c(=S)n2-c2ccc(Cl)cc2)cc1	none
CC(=O)c1ccc(N2CCN(S(=O)(=O)c3c(C(=O)N4CCCC4)c(C)n(C)c3C)CC2)cc1	none
Cc1ccccc1OCCSc1nnc(-c2ccncc2)n1C	Autofluor counter 19279
C=CCn1c(SCC(=O)Nc2ccc(F)cc2F)nnc1-c1cnccn1	none
Cc1nnc(NC(=O)CSc2ncnc3scc(-c4ccccc4)c23)s1	BoNT A protease inconclusive, Autofluor counter 21836
C=CCNC(=S)N/N=C(\C)c1ccccn1	Autofluor counter 16885
COC(=O)C1C(=O)/C(=C(/C)N2CCCC2)C(=O)CC1(C)C (stereo not drawn)	BoNT A protease inconclusive, Autofluor counter 23073
CC(=O)c1cccc(NC(=O)NCc2cccnc2)c1	Autofluor counter 20530
COc1nccnc1NS(=O)(=O)c1ccc(NC(=S)NC(=O)c2ccccc2)cc1	DUSP3 inh 52
Cn1c(=O)c2c(nc(CN3CCN(c4ccccc4)CC3)n2Cc2ccccc2F)n(C)c1=O	none (no result: MazF activator, Anthrax LF inh2, BoNT-F LC inh, BoNT A protease, Autofluor counter)
CC(C)c1ccc(NC(=O)CSc2nnc(-c3ccccn3)n2C)cc1	none
COc1ccc(-c2nn(-c3ccccc3)cc2/C=C/C(=O)O)cc1[N+](=O)[O-]	none
CCn1c(SCC(=O)Nc2nc(-c3ccccc3)cs2)nnc1-c1ccccc1	none
COn1c(SCc2ccc(Cl)cc2)nc2ccccc2c1=O	BoNT A protease inconclusive, Autofluor counter 22710
C=Cc1ccc(Cn2c(=O)n(CCCOC)c(=O)c3sccc32)cc1	none
CN(CC(=O)Nc1ccc(N2CCOCC2)cc1)C(=O)c1cccc(Cl)c1Cl	none (no result: DUSP3 inh)
O=C(O)c1cccc(NC(=S)NC(=O)c2cccc(OCc3ccccc3)c2)c1	none
Cc1ccc(NC(=O)COC(=O)CN2C(=O)c3ccccc3C2=O)cc1	none (no result: DUSP3 inh)
COc1ccc(-n2c(C)nn(C)c2=O)c(OC)c1	BoNT A protease inconclusive, Autofluor counter 18468
COCCNC(=O)c1cc(-c2ccncc2)nc2ccc(S(=O)(=O)N3CCOCC3)cc12	none
COc1ccc(-c2cc(C(=O)Nc3cccc(C(C)=O)c3)no2)cc1	Autofluor counter 19306
Cn1c(=O)c(-c2ccccc2)nc2ccccc21	Autofluor counter 20471
Cc1ccc2nc(C(Cl)(Cl)Cl)nc(N/N=C/c3ccc([N+](=O)[O-])cc3)c2c1	MazF activator 55.2 (no result: DUSP3 inh)
O=C(N=Nc1c(O)[nH]c2ccc([N+](=O)[O-])cc12)c1ccccc1Cl	DUSP3 inh 57
COc1cccc(OC)c1C(=O)Nc1ccc(NC(=O)c2ccco2)cc1	none
CC(=O)c1cc(NC(=O)c2cccc(C(F)(F)F)c2)c(=O)oc1C	none
CCN(CC)S(=O)(=O)c1ccc(NC(=O)COC(=O)CN2C(=O)c3ccccc3C2=O)cc1	Autofluor counter 22134
CCCCn1c(N)c(N(CCC(C)C)C(=O)CSc2nc3ccccc3s2)c(=O)[nH]c1=O	none (no result: DUSP3 inh)
Cc1ccc(C(=O)Nc2ccccc2C(=O)O)cc1S(=O)(=O)NCc1ccccc1	none
COc1ccc(N(CC(=O)N/N=C/c2ccc(-c3ccc([N+](=O)[O-])cc3)o2)S(=O)(=O)c2ccc(C)cc2)cc1Cl	Anthrax LF inh2 44, BoNT-F LC inh 42, BoNT A protease 56
O=C1c2ccccc2NC(c2ccccc2)N1c1ccc(O)cc1 (stereo not drawn)	none
CCOC(=O)c1cc(OC(=O)c2ccccc2OC)n(-c2ccccc2)n1	BoNT A protease inconclusive, Autofluor counter 20755
Cc1nc(SCC(=O)c2ccc(F)c(F)c2)[nH]c(=O)c1Oc1ccc(Cl)cc1	none
Cc1nn(C)c(=O)n1-c1ccccc1	none
COC1=NS(=O)(=O)c2ccccc21	none
COc1ccc(OC)c(-c2cc(C(=O)Nc3c(C)nn(Cc4ccccc4)c3C)no2)c1	none
CC1=C(C(=O)N2CCCC(C(=O)c3cccc(C(F)(F)F)c3)C2)OCCO1 (stereo not drawn)	none
CCN1CCN(C(=S)c2ccc(OCC(=O)Nc3ccc(OC)cc3)cc2)CC1	MazF activator 58.3 (no result: DUSP3 inh)
Cc1cc(C)cc(NC(=O)C2CCN(C(=O)[C@@H]3Cc4ccccc4CN3)CC2)c1	none
Cn1cccc1-c1nc2ccccc2n1Cc1ccccc1	BoNT-F LC inh inconclusive
COCCCNC(=S)NNC(=O)c1cccnc1	Autofluor counter 20168
CCCN(CCC)Cc1cc(=O)oc2cc(C)ccc12	none (no result: MazF activator, DUSP3 inh)
CCCNc1c(NS(=O)(=O)c2ccc3c(c2)CCCC3)c(=O)oc2ccccc12	none
COc1ccc(N(CC(=O)N/N=C/c2ccc(-c3ccc([N+](=O)[O-])cc3)o2)S(=O)(=O)c2ccc(C)cc2)cc1	none
Cc1csc(C)[n+]1CC(=O)c1ccccc1	BoNT-F LC inh 48
